# Screens (PubChem BioAssay)
# Bst PK mod – Pyruvate Kinase. purified pyruvate kinase, luminescence ATP production; ribose 5-phosphate activator present at AC10. Potency, µM. hit rate 1.2% among 51,000. AID 361, 2006; in the data active = potency below about 11 µM; inconclusive = mostly about 12 µM to 25 µM;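 the screen sought inhibitors and activators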;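 note: scaled between full activation by ribose 5 phosphate and full inhibition by luteolin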
# FLuc inh – qHTS Assay for Inhibitors of Firefly Luciferase | Luciferin 4-monooxygenase (Photinus pyralis), P08659 | purified firefly luciferase, luminescence, 8 min | Potency, µM (top dose mostly 57.1 µM), inactives show at the highest dose activity change, negative = inhibition, actives largely listed as inhibitors | hit rate 2.2% among 72,000 | AID 411, 2009; note: % is set by controls: 0 for no effect and ±100 for the full control effect; nearly all actives have a fitted effect of over 40% in size
#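 Here, luciferase activity is measured as luminescence following an 8 min room-temperature reaction at 10 uM ATP, pH 7.2. Every library sample is titrated.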
# TSHR agonist – qHTS Assay for Agonists of the Thyroid Stimulating Hormone Receptor; HEK293-CNG-TSHR cells (CNG channel as cAMP sensor), membrane potential dye, cAMP; hit rate 0.48% among 73,000; AID 926, 2007; Potency, µM (doses to about 57.1 µM), inactives show at the highest dose activation, usual class: activators; Thyrotropin receptor (Homo sapiens), P16473; active = well fitted activation curve with a large enough effect in the main read-out, with a control signal flat, not every such curve was filed as active; inconclusive = small, poorly fitted or top-dose-only effect, or a change in a side signal; inactive = no such curve, though single readings can be large or run the other way; % of control where 0% means no effect;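 note: the control signal comes from parental cells without the receptor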
#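 HEK 293 cells stably expressing TSHR and a modified CNG channel, with CNG-only parental cells as counterscreen, were preloaded 60 min at room temperature with membrane potential dye containing 100 uM RO 20-1724. Compound exposure was 30 min, and depolarization was read as fluorescence at 590 nm.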
# HEK293 cAMP ctrl – qHTS Assay for Agonists of the Thyroid Stimulating Hormone Receptor: Activators of Intracellular cAMP Concentrations in Parental HEK 293 | parental HEK293 CNG cAMP sensor, membrane potential fluorescence | hit rate 2.5% among 73,000 | Potency, µM (top dose mostly 57.1 µM), without a hit: at the top dose activation, most hits filed as activators; note: % of control where 0% means no effect; nearly all actives have a fitted effect of over 55% in size
#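 Parental HEK 293 cells stably expressing a modified CNG channel (no TSHR) report cAMP rise as membrane depolarization. Membrane potential dye with 100 uM RO 20-1724 was loaded for 60 min at room temperature, then compound added for 30 min; fluorescence read at 590 nm.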
# An asterisk follows results filed as active; u = inconclusive; x = no result shown; ! = not active in a repeat; [ ] = another dose, or the depositor's remark. A selection: hits, their analogues and other compounds. The true share with any hit is near 5.2%. Unless noted, calls come from the whole dose curve; as a rule, active = well fitted curve in the direction sought with a large enough effect; inconclusive = small, poorly fitted or top-dose-only effect, or another doubt; inactive = no such curve, though single readings can be large; an effect the other way counts as inactive or inconclusive. Potency is the fitted concentration of half-maximal effect.
SMILES,Bst PK mod,FLuc inh,TSHR agonist,HEK293 cAMP ctrl
CCOC(=O)COn1c2c(c3c4no[n+]([O-])c4ccc31)CCCC2,>57,1.2%,u,u
CCCOc1ccc(-c2nnc(N)s2)cc1,u,12.6µM*,x,x
COc1ccc(-c2nc3oc4cc(OC)ccc4c(=O)c3c(=O)n2Cc2ccco2)cc1,>57,0.7%,x,24.2%
COc1ccccc1CNc1ncnc2ccc(-c3ccccc3OC)cc12,x,-3.7%[2.29 µM],12.6µM*,20.1%
CS(=O)(=O)N(CC(=O)Nc1ccc2c(c1)OCCO2)c1ccc2c(c1)OCO2,>57,-0.2%,-0.6%,1.1%
O=C(O)C1CC(=O)N(c2ccc(F)cc2)C1 (stereo unspecified),>57,-0.7%,-0.5%,3.5%
O=C(c1ccco1)N1CCC(c2nc(-c3ccc(F)cc3)no2)CC1,>57,2.0%,u,20µM*
COc1ccc(-n2ccnc2SCC(=O)NCc2ccc3c(c2)OCO3)cc1,>57,1.0%,x,21.1%
Cc1ccc(C2Nc3ccccc3-c3nc4ccccc4n32)o1 (stereo unspecified),x,12.6µM*,u,20µM*
c1ccc(SCCOCCn2cncn2)cc1,x,1.6%,12.4%,5.0%
Cc1noc(C)c1S(=O)(=O)N(CC(=O)N1CCn2c1nc1ccccc12)c1ccc(C(C)C)cc1,x,0.9%,-3.7%,8.9%
Clc1ccc(-c2noc(COc3ccccc3)n2)cc1,x,-4.4%,x,26.3%
CN(C)c1ccc(N/C=C/C(=O)c2ccccc2)cc1,0.422*,0.316µM*,-13.0%,-7.8%
COc1cccc(-c2nn(C)c3sc(C(=O)N4CCN(c5ccccn5)CC4)cc23)c1,7.26*,-1.1%,u,u
CN1CCN(c2nc(C(N)=O)cc(-c3ccccc3)n2)CC1,10.6*,1.0%[25.5 µM],x,x
Cn1c(C(=O)NCc2ccco2)cc2c(=O)[nH]c3ccccc3c21,4.41*,-0.4%,0.1%,3.0%
COc1cccc(-c2cc(C(=O)N3CCCc4ccccc43)no2)c1,x,-22.9%,u,15.8µM*
CC1CCN(C(=O)CSc2nnc(-c3cc4ccccc4cc3O)n2Cc2ccco2)CC1,x,-0.7%,25.1µM*,23.3%
c1ccc(COc2ccc(OCCOCCn3cncn3)cc2)cc1,x,15.8µM*,-5.4%,-1.4%
O=C(NCCc1csc(-c2cccnc2)n1)c1ccc(Br)o1,x,-4.3%,-10.1%,3.9%
N#Cc1c(N2CCN(C(=O)c3ccco3)CC2)nc(-c2ccccc2)c2c1CCCC2,x,-0.6%,u,15.8µM*
Cc1cc(C(=O)CN2C(=O)c3ccccc3S2(=O)=O)c(C)n1CC1CCCO1 (stereo unspecified),x,15.8µM*,2.1%,-7.0%
O=C(NCc1nc2ccccc2[nH]1)c1ccco1,>57,0.1%,-6.7%,5.4%
CCN(c1ccccc1)c1cc(C)nc2nc(C)nn12,x,0.1%,18.6%,-0.1%
COCCCNC(=O)CN1C(=O)CSc2ncccc21,x,2.3%,-1.4%,2.7%
SMILES,Bst PK mod,FLuc inh,TSHR agonist,HEK293 cAMP ctrl
Cc1nc2ncnn2c(C)c1Cc1ccc(Cl)cc1F,x,2.4%,25.1µM*,26.8%
Fc1ccc(Nc2ncnc3ccc(-c4ccoc4)cc23)cc1,x,3.4%[2.29 µM],u,12.6µM*
CCn1cc(C(=O)OCC(=O)OC2CC(C)CCC2C(C)C)c(=O)c2ccc(C)nc21 (stereo unspecified),>57,-1.9%,u,u
CCc1nnc(NC(=O)CSc2nnc(-c3ccoc3C)n2CC(C)C)s1,>57,u,-7.7%,-21.2%
Cn1c(=O)c2c(SCc3cccc(C(F)(F)F)c3)nc(-c3ccco3)nc2n(C)c1=O,>57,0.8%,x,20.5%
Cc1cc(/C=c2/sc3nc4ccccc4n3c2=O)c(C)n1-c1ccccn1,0.843*,0.501µM*,x,x
c1ccc(CCc2nc(-c3ccccn3)no2)cc1,>57,-22.0%,-0.4%,3.3%
COc1ccc(OCCSc2ncccn2)cc1,x,25.1µM*,0.1%,8.5%
COCCn1cnc2c(c1=O)c1nc3ccccc3nc1n2/N=C/c1cccc(OC)c1OC,3.6*,4.5%,-9.9%,-15.3%
CCC(=O)N1CC2(C)CN(C(=O)CC)CC(C)(C1)C2,>57,-0.5%,-6.0%,8.1%
CC(C)NC(=O)N1CCC2(CC1)CCN(C(=O)c1ccncc1)CC2,x,2.9%[11.4 µM],4.2%,3.1%
COCCNc1ncnc2c1cnn2-c1ccc(Cl)cc1,10*,10µM*,x,x
O=C1CC(C(=O)Nc2ccc(Br)cc2)C2(CCCC2)O1 (stereo unspecified),>57,0.9%,-13.2%,-5.4%
